# CRE-bla Fsk – Cell signaling CRE-BLA (Fsk stim); CHO CRE-bla reporter (cAMP response element driving beta-lactamase), forskolin EC10, beta-lactamase ratio; Potency, µM (series often up to 38.2 µM), for the others: at the highest dose activity change, negative = inhibition, usual class: activators; actives 2.5% (n = 71,000); AID 662, 2007; active means well fitted activation curve with a large enough effect in the signal ratio, with a control signal flat, not every such curve was filed as active; inconclusive means small, poorly fitted or top-dose-only effect, or effect the other way, or a change in a side signal; the % refers to the signal ratio; further: % of control where 0% means no effect
#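 Reporter-gene assay: CHO cells with beta-lactamase behind cAMP responsive elements, co-treated with compound and EC10 NKH 477 for 3 hours at 37 degrees Celsius. Activity came from the 460/530 nm CCF4 emission ratio.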
# ERK AVP inh – qHTS Assay for Inhibitors of the ERK Signaling Pathway using a Homogeneous Screening Assay; HEK293-V1b, vasopressin-stimulated pERK AlphaScreen; actives 0.99% (n = 72,000); AID 995, 2007; Potency, µM (highest dose often 57.5 µM), for inactives: at the top dose activity, negative = inhibition, actives largely listed as inhibitors; further: on the % scale 0 is the no-effect control and ±100 the full control effect; nearly all actives have a fitted effect of over 55% in size
#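 HEK293 cells stably expressing V1b receptor, preincubated 30 min at 37 °C with compound, then stimulated 5 min with 25 nM vasopressin. Phospho-ERK by AlphaScreen SureFire after 5 h RT; normalized to DMSO and vasopressin; AC50 by Hill fit.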
# IkB signaling – IkB Signaling; ABC-DLBCL IkBa-CBG/CBR dual luciferase ratio, 4 h; response scale: scaled: untreated 0%, proteasome inhibitor 100%; Potency, µM (titrated, usually from 57.1 µM), inactives show top-dose IkBa stabilization activation; actives 0.04% (n = 110,000); AID 445, 2006; active means well fitted curve in the direction sought with a large enough effect in the signal ratio, not every such curve was filed as active; inconclusive means small, poorly fitted or top-dose-only effect, or a change in a side signal; the % refers to the signal ratio;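 further: the direction sought is a rising ratio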
#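 In this assay, an IκBα–CBG68 fusion accumulates when IKK-driven degradation is blocked; native CBR normalizes for cell number. OCI-Ly3 cells were treated 4 h with compound and doxycycline, then green and red light read after Chroma-Glo addition.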
# TSHR ag – qHTS Assay for Agonists of the Thyroid Stimulating Hormone Receptor; Thyrotropin receptor (Homo sapiens), P16473; HEK293-CNG-TSHR cells (CNG channel as cAMP sensor), membrane potential dye, cAMP; Potency, µM (highest dose often 57.1 µM), without a hit: top-dose activation, hits mostly activators; actives 0.48% (n = 73,000); active means well fitted activation curve with a large enough effect in the main read-out, with a control signal flat, not every such curve was filed as active; inconclusive means small, poorly fitted or top-dose-only effect, or a change in a side signal; inactive means no such curve, though single readings can be large or run the other way; % of control where 0% means no effect;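 further: the control signal comes from parental cells without the receptor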
# Target sequence (P16473 whole entry, looked up): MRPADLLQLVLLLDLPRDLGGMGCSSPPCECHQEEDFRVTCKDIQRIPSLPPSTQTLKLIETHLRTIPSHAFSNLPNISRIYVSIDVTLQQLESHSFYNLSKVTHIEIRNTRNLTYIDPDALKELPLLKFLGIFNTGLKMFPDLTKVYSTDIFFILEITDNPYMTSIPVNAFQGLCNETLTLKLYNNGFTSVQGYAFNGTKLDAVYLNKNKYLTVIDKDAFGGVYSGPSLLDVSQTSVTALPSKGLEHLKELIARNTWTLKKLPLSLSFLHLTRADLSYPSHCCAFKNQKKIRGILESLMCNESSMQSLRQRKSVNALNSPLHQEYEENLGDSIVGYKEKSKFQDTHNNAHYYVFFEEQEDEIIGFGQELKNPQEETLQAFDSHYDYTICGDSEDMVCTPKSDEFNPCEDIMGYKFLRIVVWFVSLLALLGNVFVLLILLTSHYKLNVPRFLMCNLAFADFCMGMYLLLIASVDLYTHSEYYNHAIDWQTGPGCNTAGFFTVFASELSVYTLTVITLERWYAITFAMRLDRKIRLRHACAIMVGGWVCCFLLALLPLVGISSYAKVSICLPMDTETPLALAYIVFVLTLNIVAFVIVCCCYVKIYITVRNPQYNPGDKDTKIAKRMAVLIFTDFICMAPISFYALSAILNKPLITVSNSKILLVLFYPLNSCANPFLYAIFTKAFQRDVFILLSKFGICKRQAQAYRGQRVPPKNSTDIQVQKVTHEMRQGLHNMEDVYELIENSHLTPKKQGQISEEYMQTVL
#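 cAMP rise detected as CNG-channel membrane depolarization by fluorescent dye (emission 590 nm), 30 min after compound, following 60 min dye loading containing 100 uM RO 20-1724 at room temperature. Cells: TSHR/CNG HEK 293, with parental CNG HEK 293 as control.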
# HEK293 cAMP ctrl – qHTS Assay for Agonists of the Thyroid Stimulating Hormone Receptor: Activators of Intracellular cAMP Concentrations in Parental HEK 293. parental HEK293 CNG cAMP sensor, membrane potential fluorescence. actives 2.5% (n = 73,000). Potency, µM (highest dose often 57.1 µM), without a hit: at the highest dose activation, most hits filed as activators; further: % of control where 0% means no effect; nearly all actives have a fitted effect of over 55% in size
#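 Parental HEK 293 cells stably expressing a modified CNG channel (no TSHR) report cAMP rise as membrane depolarization. Membrane potential dye with 100 uM RO 20-1724 was loaded for 60 min at room temperature, then compound added for 30 min; fluorescence read at 590 nm.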
# Numbers without * were called inactive; ? = inconclusive; . = no result shown; [ ] = remark or other dose. Rows were chosen to be rich in hits. Some 3.6% of all compounds tested hit in one or more screens of this group. Unless noted, the call rests on the fitted dose curve; in most records, active means well fitted curve in the direction sought with a large enough effect; inconclusive means small, poorly fitted or top-dose-only effect, or another doubt; inactive means no such curve, though single readings can be large; an effect the other way counts as inactive or inconclusive. Potency means the concentration at half of the fitted maximal effect.
SMILES,CRE-bla Fsk,ERK AVP inh,IkB signaling,TSHR ag,HEK293 cAMP ctrl
CCn1c(SCC(=O)NCc2ccccc2)nc2ccccc2c1=O,8.1%,6.5%,1.8%,-3.7%,121.5%
CCCn1c2ccccc2c2nc3ccccc3nc21,?,107.2%,-2.2%,?,?
COc1ccc(CNc2ncncc2-c2ccoc2)c(OC)c1,4.5%,-9.6%,3.5%[11.4 µM],?,10µM*
Cc1cc(NCCOCCO)n2ncc(-c3ccc(Cl)cc3)c2n1,7.94µM*,-8.2%,0.5%,?,-31.0%
Nc1nnc(N2CCc3ccccc32)s1,2.8%,15.8µM*,1.7%,6.2%,-8.6%
CCOC(=O)N1CCC(NC(=O)c2cc3c(C)nc4ccccc4c3o2)CC1,?,25.1µM*,?,-1.1%,-0.4%
O=C(O)CN(c1ccc(F)cc1)S(=O)(=O)c1ccc2c(c1)OCCO2,.,.,.,10.6%,11.6%
C[C@H](CCC(=O)O)[C@H]1CC[C@H]2[C@H]3C(CC[C@]12C)[C@@]1(C)CC[C@@H](O)C[C@H]1C[C@H]3O (stereo partly specified),.,17.6%,.,.,.
CCOC(=O)C1CCN(c2c(Nc3ccc4c(c3)OCCO4)c(=O)c2=O)CC1,-5.5%,-9.8%,-0.8%,-38.5%,5.3%
Cc1cc(/C=N/n2cnnc2)c(C)n1-c1ccc(C(=O)O)cc1,-0.3%,?,0.6%,?,?
COc1ccc(-c2cc(C(F)(F)F)nc(SCC(=O)Nc3ccc(O)cc3)n2)cc1OC,.,.,-5.7%,.,.
CCn1c(SCc2nc3ccccc3c(=O)[nH]2)nc2ccccc2c1=O,2.51µM*,7.94µM*,0.6%,?,?
Cc1ccc(N(CC(=O)N2CC(=O)Nc3ccccc32)S(=O)(=O)c2ccc3c(c2)OCCO3)cc1,?,-0.5%,0.7%,7.94µM*,10.1%
CCN1C(=O)c2cccc3c(S(=O)(=O)Nc4ccccn4)ccc1c23,?,-17.4%,8.6%,2.7%[11.4 µM],0.9%
CCOC(=O)C1CCN(C(=O)CCc2nc3ccccc3[nH]2)CC1,?,-24.7%,?,0.3%,2.9%
COC(=O)c1[nH]c2c(c1C)C(=O)CC(c1cccs1)C2 (stereo unspecified),3.98µM*,-28.7%,0.0%,.,16.2%
CCc1ccc(C2CC(c3ccccc3)n3ncnc3N2)cc1 (stereo unspecified),5.8%,31.6µM*,-0.6%,23.4%,18.7%
COc1ccc(-c2nnc(SCC(=O)N3CCc4ccccc4C3)o2)cc1,?,11.9%,?,?,25.1µM*
Cc1nnc(NC(=O)c2ccco2)s1,-2.7%,.,2.4%,-0.9%,6.5%
COc1ccccc1CNC(=O)Cn1ncc2c3ccccc3n(Cc3ccccc3C)c2c1=O,.,.,1.4%,.,.
C=CCn1c(SC(C)C(=O)NCc2ccc3c(c2)OCO3)nnc1C1CCCCC1 (stereo unspecified),-5.5%,9.5%,1.5%,?,2.51µM*
Cc1ccc(C(=O)OCc2cc3ccccc3[nH]c2=O)cc1,?,1.6%,-1.9%,15.9%,15.6%
Cc1ccc(C(C(=O)NC(C)(C)C)N(CC2CCCO2)C(=O)Cn2nnc(-c3ccc(C)o3)n2)cc1 (stereo unspecified),-1.9%,-2.1%,0.5%,?,25.1µM*
COC(=O)c1ccccc1NC(=O)CN(C1CCCCC1)S(C)(=O)=O,3.16µM*,-19.2%,-5.8%,-1.0%,-0.4%
CN1CCN(C(=O)C2CCN(S(=O)(=O)c3ccc4c(c3)oc(=O)n4C)CC2)CC1,0.1%,-6.7%,0.6%,-0.7%,-0.8%
SMILES,CRE-bla Fsk,ERK AVP inh,IkB signaling,TSHR ag,HEK293 cAMP ctrl
c1ncc(-c2ccoc2)c(NC2CC2)n1,0.6%,-1.2%,-2.0%[11.4 µM],?,3.98µM*
CCCCN(C(=O)c1c(C)[nH]c(C(=O)OCC)c1C)c1ccccc1,6.7%,-7.0%,0.2%,16.9%,16.7%
CCc1c2c(nc3ccc(OC(=O)N4CCC(N5CCCCC5)CC4)cc13)-c1cc3c(c(=O)n1C2)COC(=O)[C@]3(O)CC,.,-9.2%,.,.,.
O=C(c1cccc(C(=O)N2CCN(Cc3ccccc3)CC2)c1)N1CCN(Cc2ccccc2)CC1,-2.7%,?,?,?,1.26µM*
O=C(NC1CCCCC1)C1CCCN(c2nnnn2-c2ccccc2)C1 (stereo unspecified),0.5%,-9.5%,0.0%,2.9%,5.3%
CCCCOC(=O)c1[nH]c2c(c1C)C(=O)CC(c1cc(OC)c(OC)c(OC)c1)C2 (stereo unspecified),7.8%,25.1µM*,?,?,?
CCCCN(CCCC)S(=O)(=O)c1ccc2oc(C(=O)N3CCOCC3)c(C)c2c1,?,-7.9%,3.2%,.,26.8%
COc1ccc(Nc2nc(OC)nc(N3CCN(c4ccc(OC)cc4)CC3)n2)cc1,17.7%,?,-0.9%,-3.4%,-2.3%
CCc1c2c(nc3cccc(C(C)C)c13)-c1cccc(=O)n1C2,12.6µM*,-4.6%,.,18.6%,18.7%
COC(=O)C1=C(C)NC(C)=C(C(=O)OC)C1c1cc2ccc(C)cc2[nH]c1=O,0.7%,23.3%,5.0%,15.8µM*,22.1%
CCc1nc(SCc2ccccn2)c2c(=O)n(C)c(=O)n(C)c2n1,2.51µM*,.,1.4%,-0.4%[11.4 µM],-3.7%
NC(=O)N[C@H]1NC(=O)NC1=O,0.5%[17.1 µM],-3.2%[25.7 µM],-1.2%[25.6 µM],?,12.6µM*
Cn1c(SCCSc2nnc(-c3ccccc3)n2C)nnc1-c1ccccc1,1.9%,-8.0%,-1.9%,-18.6%,-1.3%
c1ccc(CN2CCN(c3ncnc4c3cnn4-c3ccccc3)CC2)cc1,.,.,-3.0%,.,.
CCOc1ccc(-c2nc(CSc3nncs3)cs2)cc1OC,5.01µM*,-19.5%,-2.7%,7.4%,6.6%
COc1cccc(-c2cncnc2NCc2ccccc2OC)c1,?,?,-0.5%[11.4 µM],?,25.1µM*
COc1cc(C(=O)NCCCc2nc3ccccc3n2CC(C)C)cc(OC)c1OC,.,.,-1.8%,.,.
CCCn1c(-c2ccc(F)cc2)nc2c(NCCCN(CC)CC)nc(C)nc21,5.5%,-3.6%,.,?,?
Cc1csc(NC(=O)CCN2C(=O)c3ccccc3S2(=O)=O)n1,2.9%,-16.1%,0.5%,.,24.6%
COC(=O)[C@H](Cc1ccccc1)NC(=O)[C@H]1C[C@@H]1[C@H](NC(=O)OCc1ccccc1)c1ccccc1,-8.0%,-14.3%,.,?,15.8µM*
